Assay results reported in the supplement of paper PMC12632987.

B1: GBRAPL2_151_7316 (protein)
chain: EWKEEALKALEEGAKAVEEFAKSLPESEELERTELELLAGGLDAYKALIEETDDEEEIRRLLKEAAELVEDAAEIAKKLGREEAAKKLEKIAKKLKELAE
B2: GBRAPL2_151_7310 (protein)
chain: ELKEKVVKALKEAAKALEELAELLSPEHELEKTEIELIAGGMDAYAALVEETEDEEKIKEITKEAAELVEDAAKIAKELGLEEQAKKLEEIAKKLKELAA
B3: GBRAPL2_128_7297 (protein)
chain: MKLVEIDIDINNEEEAKLVIEVLEEIAKEGSEEVKKLAEAAKDLAESLAEEGYGEKGTVVDILSEEDAKELKELYEKLSKKYGKEKIEKRIKLEVDDIPP
B4: GBRAPL2_128_7291 (protein)
chain: MKLVEISVKVENEEEYELAKKVLSDIAEKSSPEVAKLADAARDMLEENKEEGYNVGVTVADILSEEQAEELRKLFEEVAKEYGKEKVEKIIELTVDDLPP
B5: GBRAPL2_128_7296 (protein)
chain: MKIVEIDIDVENEEEAELVLEILEEISKKSSPEVKKLMDAAKDMVESLKEDGYDEKATVVDILSEEDAKELEELYKEEAKKYGEEKVKKIIKLEIDEIPP
B6: GBRAPL2_151_7304 (protein)
chain: GWKEEAIKALEKAAKAAEEAAAALPESQELERTELELLAGGFEADAILIEETDDEEEIKRLVKEAAERAEDAAKLAKKLGLEEQAKKLEKIAKELKKLAK
B7: GBRAPL2_151_7305 (protein)
chain: SEKEKAIELLEEAAKAAEEAIKKLSEEQELAKTEFELIAGGLEALAILVEETDDEEEIKRLIKEAAELTEDAAKLAEELGLEEEAKKLKEISKELKKLAE
B8: GBRAPL2_151_7308 (protein)
chain: SEKEKAIELLKKAAEAAEEAIKALSEDQELEKTEFELIAGGLEALAILIEEEDDEEKIKELVKRGAELVKDAAELAKKLGLEEQAKKLKEIAKELEKLSK
B9: GBRAPL2_151_7306 (protein)
chain: SKKEKAIELLKEAAKTAEEAVKKLSEEQELEKTELELIAGGLEALAILVEETDDEEKIKKLVKEAAELVEDAAKLAEELGLEEEAKKLKELAKELKKLAE
B10: GBRAPL2_151_7302 (protein)
chain: SWKEKIIKALEEAAKIAEEAVEKLSESQELEKTEFELIAGGLDALRALIEETDDEEEIRRLARRAAELTKDGAEIAKKLGLEEEAEKFEKRAKELEELAE
B11: GBRAPL2_151_7307 (protein)
chain: SRKEEAIRLLEEAARTAEEAVEALPESKELEKTELELLAGGLDALAILVEEEDDEEKVRELVKEGAELTEDAARLARELGLEEQARRLEELSRRLKELAE
B12: GBRAPL2_128_7299 (protein)
chain: MKLVEIDITIENKEEAELVKKILEEIAKKGSEEVKKLADAAKDLAETLAEEGYGEKGTVVDILSDEDAEELKKLYEELAEKYGKEKVEKRIKLEVDDIPP
B13: GBRAPL2_128_7295 (protein)
chain: MKIVEIDIDIKNEEEAELVKEIFKEIAEKSSPEIKKLMDAAIDMVESLKEDGYDEKGTVVDILSKEDAEELKKLYEEEAEKYGKEKVEKIIKLEISDIPP
B14: GBRAPL2_151_7321 (protein)
chain: SELEKLKKEAEKLLEELEKLVKELEKKKPEKSTEVETLLGGAEADLILAEEAEDPEEKRRFLLEAAELLADAFKLIAKVLGSEKAKKLAKEAEELAKKLA
B15: GBRAPL2_151_7313 (protein)
chain: GWKEEALKALKEAAEAIEKAAEALPPEHELERTELELLAGGMDAYRALVEETDDREEIKRLLKDAAELVKDAAEIMEKLGKEEAAKKLKKIAEKLKKLAE
B16: GBRAPL2_128_7293 (protein)
chain: MKIVEVDIEIKNEEEAEKVKAAFDEIAERGSPAVAKLADAAKDMAESLLEDGFDEKGTVVDVLSDEDAAELRELYEELAKEYGEEFMNENIKLTIDDIPP
B17: GBRAPL2_151_7309 (protein)
chain: KLKEEVIEALERAAEAVEKAAEKLSPEQELERTELELIAGGMEAYAALVEETEDEEKIKEITRRAAEMVRDAAEIAKELGLEEEAKELEEIAKELEELAA
B18: GBRAPL2_151_7303 (protein)
chain: GWKEEAIKALEEAAKAAEEAAKALSPEHELERTELELLAGGFEADAILIEETDDEEEIKRLVKEAAEMAKDAAKLAKKLGLEKEAKKLEKIAEKLKKLAE
B19: GBRAPL2_151_7317 (protein)
chain: SELEKLLKELKALAEELWKLAEELAKKDPSVATEVETLVGGVEADIILAEEEEDPEEKRKHLLEAAKLAKDAAELIAEVLKSEKAKKLAEKAKKLAEKLK
B20: GBRAPL2_151_7315 (protein)
chain: SWKEEALKALEEAAEAIEEAAKKLPPEHELERTELELLAGGMDAYKALIEETDDEEEIKRLLKEAAELVKEAAEIMKKLGFEEEAKKLEKIAKELEKLAK
B21: GBRAPL2_128_7290 (protein)
chain: MKLVTIDVTIKNEEEYNLAVKVLKELAEKGSPKVADLADAARDMVEEAKKEGYNENVSVADILSEEDAEELKKLYEELAKKYGEEKVKSIIKLTIDDIPP
B22: GBRAPL2_128_7294 (protein)
chain: MKIVEIDLDIKNEEEANLAKEILKEIAAKSSEKVKDLMDAAIDMVESLEEDGYDEKATVVDVLSEEDAEELKKLYEEEAKKYGEEKVNKIIKLEISDIPP
B23: GBRAPL2_128_7298 (protein)
chain: MKLVEIDIDIENEEEAKLVLEILDEIAKRGSPEVKKLADAAKDLAESLAESGYGEKGTVVDILSEEDAEELKKLYEELAKEYGEEKVKKRIKLEVDDIPP
B24: GBRAPL2_151_7314 (protein)
chain: SWKEEALKALEKGAKAIEEFAKSLPEEHELERTEAELLAGGMEAYRALIEETDDEEEIKRLLKEAAELVKDAAEIAKELGFEKEAKELEKIAKELEKLAK
B25: GBRAPL2_151_7301 (protein)
chain: SWKEEAIKALEEAAKIAEEAVEKLSEEQELEKTEFELIAGGMDALKALIEETDDEELIKKYVERGAELVKDAAEIAKELGLEELAKKFEKLAKELEKLSK
B26: GBRAPL2_151_7300 (protein)
chain: EWKEEAIKALEEAAKIAEEAVEKLDESQELEKTEFELIAGGLDALKALIEETDDEEKIREYVKRGAELVKDAAKIAKELGLEEEAKKFEKLAKKLEELSK
B27: GBRAPL2_128_7292 (protein)
chain: MKLVEIDLDIKNEEEYELAKKVLTELARESSPAVADLANAALDMVEEAKKDGFKDKYVVADVLSPEDAAELEALFNRLAERYGAEKVRKVIQLEVSDIPP
B28: GBRAPL2_151_7318 (protein)
chain: EELEELLKRLKKLAEKLAKLAEELAKEDPEHATEVETLVGGVEADIILAEEEEDEEEKRRHLLRAAELAADAAKLIAEVLKKEEAKKLAEEAKELAEKLK
B29: GBRAPL2_151_7319 (protein)
chain: GELEELEKKLKELIKKLEKLLEKLKKEKPEYETEVSTLLGGAEADLLLAEEAEDPEEKRRFLAEAAELAADAFKLIAEVLGSEEAKKLAEEAKKLLEKLK
B30: GBRAPL2_151_7311 (protein)
chain: DLKEKAVKALEEAAKALEELAEKLSEEQELEKTEIELLAGGMDAYAILVEETEDEEEIKRIVKDAAELVEDAAKIAKELGLEEDAKKLKEIAKKLKELAK
B31: GBRAPL2_151_7320 (protein)
chain: EELEELERRARELLEELEELVKELEEKKPEHSTEVETLVGGAEADLLLAEEAEDPEEKRRFLLEAAKLIRDAFELIAKILGSERAKELAEEAKELAKELE
B32: GBRAPL2_151_7312 (protein)
chain: SLKEKAVEKLKEAAELVEEAAKALPESQELERTELELIAGGMDADAILIEETEDEEEIKKIIKESAERVEDAAKIAKKLGLEELAKKLEEKAKELKKLAE

Target: GABARAPL2, P60520
Sequence (P60520 whole entry, the tested form may be a part): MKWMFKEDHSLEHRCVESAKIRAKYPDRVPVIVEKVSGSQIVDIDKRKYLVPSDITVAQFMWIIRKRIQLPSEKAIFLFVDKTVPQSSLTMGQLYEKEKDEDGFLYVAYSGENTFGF
Assay: median log2 fold change of GCK-ALFA target abundance (FLAG IP / Myc IP barcode read proportion) (log2 ratio); each designed protein is fused to an ALFA-tag nanobody in HEK293 cells to bring the named protein to FLAG-tagged glucokinase (GCK); Myc marks an untargeted standard; higher = target protein stabilised (more abundant)
Settings: target protein: 3xFLAG-MCP-GCK-ALFA reporter; HEK293 landing pad (RPLP)
In short: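 The readout is target abundance, the per-binder median log2 ratio of FLAG to Myc barcode read proportions. It came from HEK293 landing-pad cells carrying a recombined ALFA-nanobody-fused binder library, induced with 2 μg mL^−1 doxycycline and transfected with a plasmid for a FLAG-tagged target and a Myc-tagged standard. After 48 h, lysates were immunoprecipitated with anti-FLAG and anti-Myc, and circular RNA barcodes were reverse transcribed, amplified and sequenced. Each barcode needed a proportion of at least 10^−7 in both replicates and each binder at least 3 barcodes per replicate, a pseudocount of 10^−6 was added, and the replicates were pooled.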

Binder | median log2 fold change
B1 | 0.266
B2 | 0.111
B3 | -0.194
B4 | 0.0557
B5 | -0.305
B6 | 0.0343
B7 | -0.356
B8 | 0.202
B9 | 0.123
B10 | 0.2
B11 | -0.403
B12 | -0.468
B13 | -0.663
B14 | 0.168
B15 | -0.0822
B16 | -0.421

Binder | median log2 fold change
B17 | 0.0437
B18 | 0.179
B19 | 0.0623
B20 | -0.126
B21 | -0.128
B22 | 0.042
B23 | -0.397
B24 | 0.164
B25 | 0.0733
B26 | 0.271
B27 | -0.166
B28 | 0.242
B29 | 0.141
B30 | -0.0443
B31 | 0.183
B32 | 0.307
